# Inconclusive results are not listed. Entries that show only a call come without a potency. Activity calls are given as the source filed them. Calls follow the shape of the dose curve; as a rule, active = well fitted curve in the direction sought with a large enough effect; inconclusive = small, poorly fitted or top-dose-only effect, or another doubt; inactive = no such curve, though single readings can be large; an effect the other way counts as inactive or inconclusive.
# Biological target: Methanococcus maripaludis chaperonin (MmCpn) (UniProt Q6LX38)
# Assay: High-Throughput Screening for Modulators of Cytosolic Chaperonin Activity: MmCpn Primary Screen (AID 488978);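 also: 50 nM MmCpn enzyme hydrolysing 30 µM ATP at 37 °C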
# Conditions: Purified MmCpn ATPase activity, ADP HTRF detection, 10 min; series mostly up to 76.9 µM
# Procedure, shortened: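 MmCpn (50 nM final) was preincubated with compound 5 min at RT, then 30 uM ATP (final) was added and the reaction ran 10 min at 37C. ADP produced was detected by Transcreener HTRF (ex 320 nm; em 590/665 nm).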
# Chain of Methanococcus maripaludis chaperonin (MmCpn) (Q6LX38 1-543): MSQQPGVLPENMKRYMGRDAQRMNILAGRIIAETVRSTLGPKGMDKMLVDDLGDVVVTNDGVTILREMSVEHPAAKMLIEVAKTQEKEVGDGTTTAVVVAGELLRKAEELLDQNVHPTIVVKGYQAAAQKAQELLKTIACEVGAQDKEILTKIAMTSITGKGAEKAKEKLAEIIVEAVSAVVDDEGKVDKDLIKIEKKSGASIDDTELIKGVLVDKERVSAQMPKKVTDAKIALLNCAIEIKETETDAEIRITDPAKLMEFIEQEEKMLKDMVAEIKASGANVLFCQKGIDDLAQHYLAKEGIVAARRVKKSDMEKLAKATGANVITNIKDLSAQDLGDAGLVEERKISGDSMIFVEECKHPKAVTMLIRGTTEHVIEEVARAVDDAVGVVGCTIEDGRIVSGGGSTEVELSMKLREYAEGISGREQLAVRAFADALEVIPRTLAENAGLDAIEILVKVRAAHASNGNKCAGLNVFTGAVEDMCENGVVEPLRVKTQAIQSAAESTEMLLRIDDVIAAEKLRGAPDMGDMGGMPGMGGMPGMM
row,SMILES,outcome
1,CCCOc1ccccc1-c1nc2n[nH]nc2c(=O)[nH]1,inactive
2,NC(=O)c1ncn([C@@H]2O[C@H](CO)[C@@H](O)[C@H]2O)c1O,inactive
3,CCc1cccc(N(C)C(N)=Nc2cccc3ccccc23)c1,inactive
4,C[n+]1cc2c3c(ccc2c2ccc4cc5c(cc4c21)OCO5)OCO3,inactive
5,Cc1nc2sccn2c(=O)c1CCN1CCC(=C(c2ccc(F)cc2)c2ccc(F)cc2)CC1,inactive

# Biological target: Transient receptor potential cation channel subfamily V member 1 (Homo sapiens) (UniProt Q8NER1)
# Assay: HTS Assay for Compounds that Act as Enhancers of the Vanilloid Receptor 1 (AID 488979)
# Conditions: TRPV1-expressing cells, enhancer of channel activity, stimulated with capsaicin at EC20; series mostly up to 41.7 µM
# Procedure, shortened: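 TRPV1-expressing cells loaded with Fluo-8 calcium dye; compounds added and calcium influx read kinetically for 3 min (agonist phase), then capsaicin at EC20 added and read 2 min more for enhancement. Fluorescence ex 480/em 520 nm.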
# Chain of Transient receptor potential cation channel subfamily V member 1 (Homo sapiens) (Q8NER1 whole entry, looked up): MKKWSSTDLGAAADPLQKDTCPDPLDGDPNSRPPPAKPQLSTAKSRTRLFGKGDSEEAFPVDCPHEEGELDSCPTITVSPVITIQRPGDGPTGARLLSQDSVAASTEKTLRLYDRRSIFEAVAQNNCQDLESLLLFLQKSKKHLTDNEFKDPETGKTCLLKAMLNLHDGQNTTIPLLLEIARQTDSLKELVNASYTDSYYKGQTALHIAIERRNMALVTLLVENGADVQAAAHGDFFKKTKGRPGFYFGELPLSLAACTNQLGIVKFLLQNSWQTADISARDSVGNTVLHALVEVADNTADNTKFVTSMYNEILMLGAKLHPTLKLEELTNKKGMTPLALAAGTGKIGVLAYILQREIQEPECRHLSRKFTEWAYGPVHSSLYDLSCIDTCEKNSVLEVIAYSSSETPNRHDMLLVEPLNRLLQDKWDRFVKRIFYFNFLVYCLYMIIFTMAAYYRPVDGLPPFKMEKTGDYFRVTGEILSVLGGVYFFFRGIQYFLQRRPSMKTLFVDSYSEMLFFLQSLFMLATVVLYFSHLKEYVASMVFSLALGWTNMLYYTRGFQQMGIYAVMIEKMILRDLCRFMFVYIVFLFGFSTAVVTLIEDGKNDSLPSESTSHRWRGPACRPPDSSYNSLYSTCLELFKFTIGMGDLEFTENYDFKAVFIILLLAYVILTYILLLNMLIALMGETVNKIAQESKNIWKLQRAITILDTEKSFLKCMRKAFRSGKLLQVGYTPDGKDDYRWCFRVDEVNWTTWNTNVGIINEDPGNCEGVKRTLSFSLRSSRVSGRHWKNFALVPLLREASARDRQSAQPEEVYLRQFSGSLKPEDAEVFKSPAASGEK
row,SMILES,outcome
1,CC1=NS(=O)(=O)c2cc(Cl)ccc2N1,inactive
2,O=C(O)CN(CCOCCOCCN(CC(=O)O)CC(=O)O)CC(=O)O,inactive
3,CNCCC(Oc1ccccc1OC)c1ccccc1 (stereo not drawn),inactive
4,C[N+](C)(C)CCOC(=O)CCC(=O)OCC[N+](C)(C)C,inactive
5,CC(C)COCC(CN(Cc1ccccc1)c1ccccc1)N1CCCC1 (stereo not drawn),inactive
6,CN(C(=O)CCCOc1ccc2[nH]c(=O)ccc2c1)C1CCCCC1,inactive
7,O=C(CCNNC(=O)c1ccncc1)NCc1ccccc1,inactive
8,CCn1ccnc1CC1COc2ccccc2O1 (stereo not drawn),inactive
9,Cc1ccc(S(=O)(=O)NC(=O)NN2CCCCCC2)cc1,inactive

# Biological target: Thyrotropin receptor (Homo sapiens) (UniProt P16473)
# Assay: qHTS Assay for Antagonists of the Thyroid Stimulating Hormone Receptor (AID 488980)
# Conditions: TSHR-expressing cells, cAMP antagonist read-out; series mostly up to 57.5 µM
# Procedure, shortened: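 HEK293 cells transfected with human TSHR, suspended in HEPES-buffered HBSS with 70 uM RO 20-1724, were treated with compounds plus TSH at EC80 (4 nM final). cAMP was measured by competitive HTRF (cryptate anti-cAMP antibody, cAMP-d2 acceptor).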
# Chain of Thyrotropin receptor (Homo sapiens) (P16473 whole entry, looked up): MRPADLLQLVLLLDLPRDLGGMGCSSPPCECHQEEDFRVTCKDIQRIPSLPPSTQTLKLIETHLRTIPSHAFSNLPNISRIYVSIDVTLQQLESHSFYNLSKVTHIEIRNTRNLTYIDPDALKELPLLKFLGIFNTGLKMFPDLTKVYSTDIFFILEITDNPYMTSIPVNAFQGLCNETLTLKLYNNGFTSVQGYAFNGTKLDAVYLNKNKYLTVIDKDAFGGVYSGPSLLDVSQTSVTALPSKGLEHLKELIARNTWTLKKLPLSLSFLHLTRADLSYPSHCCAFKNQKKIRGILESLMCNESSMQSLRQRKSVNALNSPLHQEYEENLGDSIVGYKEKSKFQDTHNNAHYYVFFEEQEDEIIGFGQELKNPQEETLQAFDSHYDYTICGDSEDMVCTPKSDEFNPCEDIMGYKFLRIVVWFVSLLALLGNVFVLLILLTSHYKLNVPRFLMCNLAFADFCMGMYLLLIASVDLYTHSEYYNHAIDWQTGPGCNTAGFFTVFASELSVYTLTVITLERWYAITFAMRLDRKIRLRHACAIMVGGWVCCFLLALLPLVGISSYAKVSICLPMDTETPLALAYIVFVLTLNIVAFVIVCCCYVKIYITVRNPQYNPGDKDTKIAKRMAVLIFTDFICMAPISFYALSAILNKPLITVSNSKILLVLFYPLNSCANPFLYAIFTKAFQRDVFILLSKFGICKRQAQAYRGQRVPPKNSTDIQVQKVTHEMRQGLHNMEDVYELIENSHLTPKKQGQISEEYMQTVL
row,SMILES,outcome
1,CC(C)[N+](C)(CCOC(=O)C1c2ccccc2Oc2ccccc21)C(C)C,inactive
2,CC1=NS(=O)(=O)c2cc(Cl)ccc2N1,inactive
3,O=C(O)CN(CCOCCOCCN(CC(=O)O)CC(=O)O)CC(=O)O,inactive
4,CCO/C([O-])=N/c1c[n+](N2CCOCC2)no1,inactive
5,CNCCC(Oc1ccccc1OC)c1ccccc1 (stereo not drawn),inactive
6,C[N+](C)(C)CCOC(=O)CCC(=O)OCC[N+](C)(C)C,inactive
7,CCCN(CCC)CCc1cccc2c1CC(=O)N2,inactive
8,CCN1CCC[C@H]1CNC(=O)c1c(O)c(Cl)cc(Cl)c1OC,inactive
9,CN(C(=O)CCCOc1ccc2[nH]c(=O)ccc2c1)C1CCCCC1,inactive
10,CSc1ccc(C(=O)c2[nH]c(=O)[nH]c2C)cc1,inactive
11,CCCCCN(CCCCC)C(=O)C(CCC(=O)O)NC(=O)c1ccc(Cl)c(Cl)c1 (stereo not drawn),inactive
12,O=C(CCNNC(=O)c1ccncc1)NCc1ccccc1,inactive
13,COCCc1ccc(OCC(O)CNC(C)C)cc1 (stereo not drawn),inactive
14,c1ccc2c(c1)CCCC2C1=NCCN1 (stereo not drawn),inactive
15,OC(CCN1CCCCC1)(c1ccccc1)C1CCCCC1 (stereo not drawn),inactive
16,CCn1ccnc1CC1COc2ccccc2O1 (stereo not drawn),inactive
17,Cc1ccc(S(=O)(=O)NC(=O)NN2CCCCCC2)cc1,inactive
18,CCCOc1ccccc1-c1nc2n[nH]nc2c(=O)[nH]1,inactive
19,NC(=O)c1ncn([C@@H]2O[C@H](CO)[C@@H](O)[C@H]2O)c1O,inactive
20,CCc1cccc(N(C)C(N)=Nc2cccc3ccccc23)c1,inactive
21,Cc1nc2sccn2c(=O)c1CCN1CCC(=C(c2ccc(F)cc2)c2ccc(F)cc2)CC1,inactive

# Biological target: D(1A) dopamine receptor (Homo sapiens) (UniProt P21728)
# Assay: HTS Assay for Allosteric Agonists of the Human D1 Dopamine Receptor: Primary Screen for Agonists (AID 488981)
# Conditions: Inducible HEK293 T-REx D1 cells, calcium-flux fluorescence, 180 s kinetic; series mostly up to 41.8 µM
# Procedure, shortened: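 Tetracycline-induced HEK293 T-REx cells force-coupled to calcium signalling were incubated overnight at 30 C and dye-loaded at room temperature. Calcium flux over 180 s after compound addition flagged agonists; a further 180 s read after EC20 dopamine flagged potentiators.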
# Chain of D(1A) dopamine receptor (Homo sapiens) (P21728 whole entry, looked up): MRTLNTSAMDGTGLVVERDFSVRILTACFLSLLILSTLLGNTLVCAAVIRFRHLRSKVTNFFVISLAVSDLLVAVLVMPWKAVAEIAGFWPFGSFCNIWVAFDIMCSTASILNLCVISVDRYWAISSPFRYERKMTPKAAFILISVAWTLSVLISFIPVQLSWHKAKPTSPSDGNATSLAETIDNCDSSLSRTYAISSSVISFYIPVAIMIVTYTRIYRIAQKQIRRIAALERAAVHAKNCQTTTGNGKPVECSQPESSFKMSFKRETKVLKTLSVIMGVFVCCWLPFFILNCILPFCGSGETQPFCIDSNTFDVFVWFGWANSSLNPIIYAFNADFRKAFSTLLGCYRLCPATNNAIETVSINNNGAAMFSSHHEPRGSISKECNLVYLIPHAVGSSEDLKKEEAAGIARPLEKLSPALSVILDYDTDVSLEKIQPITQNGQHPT
row,SMILES,Potency
1,CC(C)[N+](C)(CCOC(=O)C1c2ccccc2Oc2ccccc21)C(C)C,inactive
2,CC1=NS(=O)(=O)c2cc(Cl)ccc2N1,inactive
3,NC1=NCC2c3ccccc3Cc3ccccc3N12 (stereo not drawn),inactive
4,O=C(O)CN(CCOCCOCCN(CC(=O)O)CC(=O)O)CC(=O)O,inactive
5,CCO/C([O-])=N/c1c[n+](N2CCOCC2)no1,inactive
6,CNCCC(Oc1ccccc1OC)c1ccccc1 (stereo not drawn),inactive
7,C[N+](C)(C)CCOC(=O)CCC(=O)OCC[N+](C)(C)C,inactive
8,CCN(CC)CCCN(c1ccccc1)C1Cc2ccccc2C1,inactive
9,CCCN(CCC)CCc1cccc2c1CC(=O)N2,inactive
10,C[C@@H](O)[C@H]1C(=O)N2C(C(=O)O)=C(SCCN=CN)C[C@H]12,inactive
11,CCN1CCC[C@H]1CNC(=O)c1c(O)c(Cl)cc(Cl)c1OC,inactive
12,CC(C)COCC(CN(Cc1ccccc1)c1ccccc1)N1CCCC1 (stereo not drawn),inactive
13,CC(C)(Oc1ccc(CCNC(=O)c2ccc(Cl)cc2)cc1)C(=O)O,inactive
14,CN1C(=O)CC[C@H]1c1cccnc1,inactive
15,Cc1nc2ccccn2c(=O)c1CCN1CCC(C(=O)c2ccc(F)cc2)CC1,inactive
16,NC(=O)c1cn(Cc2c(F)cccc2F)nn1,inactive
17,CCCCCCCC/C=C\CCCCCCCC(=O)NCc1ccc(O)c(OC)c1,inactive

row,SMILES,Potency
1,CN(C(=O)CCCOc1ccc2[nH]c(=O)ccc2c1)C1CCCCC1,inactive
2,CSc1ccc(C(=O)c2[nH]c(=O)[nH]c2C)cc1,inactive
3,C[C@]12CC[C@@H]3c4ccc(O)cc4C[C@@H](CCCCCCCCCS(=O)CCCC(F)(F)C(F)(F)F)[C@H]3[C@@H]1CC[C@@H]2O (stereo partly drawn),inactive
4,CC(=O)[C@@]1(O)CC[C@H]2[C@@H]3CCC4=CC(=O)CC[C@]4(C)[C@H]3CC[C@@]21C,inactive
5,O=C(CCNNC(=O)c1ccncc1)NCc1ccccc1,inactive
6,COCCc1ccc(OCC(O)CNC(C)C)cc1 (stereo not drawn),inactive
7,c1ccc2c(c1)CCCC2C1=NCCN1 (stereo not drawn),inactive
8,Cc1cccc(C)c1NC(=O)C(C)N (stereo not drawn),inactive
9,OC(CCN1CCCCC1)(c1ccccc1)C1CCCCC1 (stereo not drawn),inactive
10,CCn1ccnc1CC1COc2ccccc2O1 (stereo not drawn),inactive
11,CCCN(CCC)C(=O)C(CCC(=O)O)NC(=O)c1ccccc1 (stereo not drawn),inactive
12,Cc1ccc(S(=O)(=O)NC(=O)NN2CCCCCC2)cc1,inactive
13,CCCOc1ccccc1-c1nc2n[nH]nc2c(=O)[nH]1,inactive
14,NC(=O)c1ncn([C@@H]2O[C@H](CO)[C@@H](O)[C@H]2O)c1O,inactive
15,C[n+]1cc2c3c(ccc2c2ccc4cc5c(cc4c21)OCO5)OCO3,inactive
16,Cc1nc2sccn2c(=O)c1CCN1CCC(=C(c2ccc(F)cc2)c2ccc(F)cc2)CC1,inactive

# — PubChem BioAssay (NCATS)
